Assay results as given in PubChem BioAssay AID1159580 (chemical genetic matrix, 2015).
Where “and” joins values, the source holds several entries; their conditions need not be identical. Equal values may be shown once. Hit rate of the full screen: of about 5,500 compounds, about 2,000 (36%) were called active. About 18% were inconclusive and are not listed. No stated cut-off is given here; in the data, active means normalized growth mostly below about 0.91 (no sharp cut-off); inconclusive means no clear call, values can overlap the other calls; inactive means mostly above about 0.92. The list shows a part of the results.

Test: chemical genetic growth profiling, strain panel (AID 1159580);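 further: tested at 20 µM; growth read once vehicle control cultures reached saturation at 30 °C; 1 = growth at the plate median or of vehicle wells; lower values mean less growth of the strain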
Settings: S. cerevisiae deletion strains, growth OD

Measured: normalized growth

Nc1ccn(C2O[C@H](CO)[C@@H](O)[C@H]2O)c(=O)n1 (some centres undefined)
inactive: locus YAL021C, strain ccr4, hits give low values 0.985 | locus YAL026C, strain drs2, hits give low values 0.983 | locus YAL030W, strain snc1, hits give low values 0.982 | locus YBL061C, strain skt5, hits give low values 0.996 | locus YBR009C, strain hhf1, hits give low values 0.997 | locus YBR021W, strain FUR4, hits give low values 1.02 | locus YBR023C, strain chs3, hits give low values 1 | locus YBR171W, strain sec66, hits give low values 0.991 | locus YBR229C, strain ROT2, hits give low values 0.997 | locus YBR231C, strain swc5, hits give low values 0.987 | locus YBR279W, strain paf1, hits give low values 0.995 | locus YCL011C, strain gbp2, hits give low values 0.991 | locus YCL016C, strain dcc1, hits give low values 1 | locus YCL029C, strain bik1, hits give low values 1.01 | locus YCL061C, strain MRC1, hits give low values 0.992 | locus YCL069W, strain vba3, hits give low values 0.992 | locus YCR088W, strain abp1, hits give low values 0.985 | locus YDL005C, strain med2, hits give low values 0.983 | locus YDL035C, strain GPR1, hits give low values 1.01 | locus YDL040C, strain nat1, hits give low values 0.987 | locus YDL074C, strain BRE1, hits give low values 1.03 | locus YDL101C, strain DUN1, hits give low values 1.02 | locus YDL185W, strain tfp1, hits give low values 1.03 | locus YDL192W, strain arf1, hits give low values 1.01 | locus YDR001C, strain nth1, hits give low values 0.977 | locus YDR069C, strain doa4, hits give low values 0.992 | locus YDR101C, strain arx1, hits give low values 1.03 | locus YDR137W, strain rgp1, hits give low values 0.982 | locus YDR150W, strain NUM1, hits give low values 0.962 | locus YDR159W, strain sac3, hits give low values 0.982 | locus YDR162C, strain NBP2, hits give low values 1 | locus YDR195W, strain ref2 0.974 | locus YDR297W, strain sur2, hits give low values 0.982 | locus YDR318W, strain mcm21, hits give low values 0.998 | locus YDR334W, strain swr1, hits give low values 0.981 | locus YDR335W, strain msn5, hits give low values 0.982 | locus YDR388W, hits give low values 1 | locus YDR392W, strain spt3, hits give low values 0.995 | locus YDR502C, strain sam2, hits give low values 1.01 | locus YEL003W, strain gim4, hits give low values 0.99 | locus YEL037C, strain rad23, hits give low values 0.991 | locus YEL061C, strain CIN8 (second series), hits give low values 0.983 | locus YEL061C, strain CIN8, hits give low values 1.01 | locus YER015W, strain faa2, hits give low values 1.01 | locus YER016W, strain bim1, hits give low values 0.987 | locus YER110C, hits give low values 1.01 | locus YER111C, strain swi4, hits give low values 0.982 | locus YER155C, strain BEM2 (second series), hits give low values 0.975 | locus YER155C, strain BEM2, hits give low values 1 | locus YER167W, strain BCK2, hits give low values 0.987 | locus YFR010W, strain ubp6, hits give low values 0.972 | locus YGL078C, strain dbp3, hits give low values 1.01 | locus YGL086W, strain mad1, hits give low values 1.03 | locus YGL167C, strain pmr1, hits give low values 0.997 | locus YGL173C, strain kem1, hits give low values 0.995 | locus YGL227W, strain vid30, hits give low values 0.993 | locus YGL240W, strain doc1, hits give low values 1.01 | locus YGL248W, strain PDE1, hits give low values 0.991 | locus YGL253W, strain hxk2, hits give low values 0.996 | locus YGR078C, strain PAC10, hits give low values 1.02 | locus YGR135W, strain pre9, hits give low values 1 | locus YGR252W, strain gcn5, hits give low values 0.993 | locus YHR013C, strain ard1, hits give low values 1.01 | locus YHR027C, strain rpn1, hits give low values 0.989 | locus YHR030C, strain SLT2, hits give low values 1.01 and 1 | locus YHR079C, strain IRE1 (second series), hits give low values 1 | locus YHR079C, strain IRE1, hits give low values 0.995 | locus YHR094C, strain hxt1, hits give low values 1.01 | locus YHR129C, strain ARP1, hits give low values 1.01 | locus YHR142W, strain chs7, hits give low values 0.999 | locus YHR200W, strain rpn10, hits give low values 1.02 | locus YIL066C, strain RNR3, hits give low values 0.995 | locus YIL073C, strain SPO22, hits give low values 1.02 | locus YIL125W, strain kgd1, hits give low values 1.01 | locus YIR030C, strain dcg1, hits give low values 1.01 | locus YJL092W, strain hpr5, hits give low values 0.988 | locus YJL095W, strain BCK1 (second series), hits give low values 0.995 | locus YJL095W, strain BCK1, hits give low values 1.06 and 1 | locus YJL115W, strain asf1, hits give low values 0.975 | locus YJL129C, strain trk1, hits give low values 0.995 | locus YJL134W, strain LCB3, hits give low values 0.999 | locus YJL154C, strain vps35, hits give low values 0.978 | locus YJL164C, strain tpk1, hits give low values 1 | locus YJL166W, strain qcr8, hits give low values 0.999 | locus YJL168C, strain set2, hits give low values 0.999 | locus YJL187C, strain SWE1 (second series), hits give low values 1.04 | locus YJL187C, strain SWE1, hits give low values 0.987 | locus YJR043C, strain POL32, hits give low values 1 | locus YJR066W, strain TOR1, hits give low values 0.909
